# Experimental data as given in PubChem BioAssay AID485358 (National Center for Advancing Translational Sciences (NCATS), 2010).
# In all, about 340,000 compounds went through this assay and about 1,800 (0.53%) were called active.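 How the source made its calls: active means activation over 3 SD above normal in the single-dose calcium agonist read (cut at about 30% in these data); inactive means the rest.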 Many of the other results were omitted from the sample, so actives are more common in it than they were.
# Target: D(2) dopamine receptor (Homo sapiens) (UniProt P14416)
# Experiment: HTS Assay for Allosteric Agonists of the Human D2 Dopamine Receptor: Primary Screen for Agonists; further: 0% is about no effect
# Conditions: HEK293 T-REx D2 cells, calcium flux agonist mode; at 2 µM; active compounds read high
# In short: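 Tetracycline-induced HEK293 T-REx cells with force-coupled D2 receptor, plated overnight at 30 C, loaded with no-wash calcium dye. After a 10 s baseline, compound was pin-added and calcium flux read kinetically for 180 s; calcium rises flagged agonists.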
# Chain of D(2) dopamine receptor (Homo sapiens) (P14416 whole entry, looked up): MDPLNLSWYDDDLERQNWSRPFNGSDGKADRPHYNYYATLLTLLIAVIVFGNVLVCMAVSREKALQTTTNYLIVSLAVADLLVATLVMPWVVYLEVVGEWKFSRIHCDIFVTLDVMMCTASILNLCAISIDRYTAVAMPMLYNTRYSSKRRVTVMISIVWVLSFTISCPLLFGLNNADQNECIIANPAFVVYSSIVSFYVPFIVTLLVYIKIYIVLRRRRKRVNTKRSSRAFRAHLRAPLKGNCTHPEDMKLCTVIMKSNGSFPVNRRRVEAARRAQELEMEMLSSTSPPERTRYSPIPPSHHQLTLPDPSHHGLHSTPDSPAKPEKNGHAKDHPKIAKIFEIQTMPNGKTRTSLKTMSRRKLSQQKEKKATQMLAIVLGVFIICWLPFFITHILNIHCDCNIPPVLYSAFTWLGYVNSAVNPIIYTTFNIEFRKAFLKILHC
row,Compound,activation
1,CCC1=Nc2cc(C(=O)NCC(C)c3ccccc3)ccc2Sc2ccc(C)cc21 (stereo not given),-0.272% (inactive)
2,COCCNC(=O)c1ccc2c(c1)N=C(C)c1cc(C)ccc1S2,0.312% (inactive)
3,COC(=O)c1ccc(-c2nc3cc(NC(C)=O)ccc3o2)cc1,-2.97% (inactive)
4,O=C(NCCCN1CCN(c2ccccc2F)CC1)C1CCC(=O)N1C1CCCCC1 (stereo not given),68.8% (active)
5,O=C(CCN1CCN(C/C=C/c2ccccc2)CC1)Nc1ccccc1Cl,76% (active)
6,CCOc1ccc(CNC(=O)c2cccc(Nc3nc4ccccc4n4nnnc34)c2)cc1OC,0.495% (inactive)
7,CCCn1c2ccccc2c2cnn(CC(=O)N3CCCC(C(=O)OCC)C3)c(=O)c21 (stereo not given),0.474% (inactive)
8,COc1ccc(Cl)cc1NC(=O)Cn1c(=O)c2ccccc2n2nncc12,0.159% (inactive)
9,O=C(c1ccco1)N1CCN(C(=S)Nc2cc(F)cc(F)c2)CC1,0.216% (inactive)
10,CCOc1ccc(NC(=O)Cn2cc(C(=O)c3ccc(C)cc3)c(=O)c3cc4c(cc32)OCCO4)cc1,-0.524% (inactive)
11,Cn1c(=O)c(=O)n(C)c2cc(S(=O)(=O)NCCN3CCN(c4ccccc4F)CC3)ccc21,67.4% (active)
12,CCCCOc1ccc(CN2C(=O)C(=O)c3cc(Br)cc(C)c32)cc1OC,-0.896% (inactive)
13,COc1ccc(-c2cn3nc(N4CCCC(C(=O)NCCCOC(C)C)C4)sc3n2)cc1 (stereo not given),-0.281% (inactive)
14,Cc1nc(N2CCN(c3ccccn3)CC2)c2c(C)c(C(=O)Nc3ccc(F)cc3)sc2n1,-0.199% (inactive)
15,O=C(NCC(c1ccco1)S(=O)(=O)c1cccs1)c1ccc(F)cc1 (stereo not given),0.728% (inactive)
16,COc1ccccc1CN1CCC(CNC(=O)c2cnn(-c3cccc(Cl)c3)c2C2CCN(C(=O)OC(C)(C)C)CC2)CC1,1.52% (inactive)
17,CCOC(=O)C(Cc1ccccc1)NC(=O)CCc1c(C)nc2c(c(C)nn2-c2ccc(C)c(C)c2)c1C (stereo not given),3.29% (inactive)
18,Cc1ccc(NC(=O)C2CCCN(S(=O)(=O)c3c(C)noc3C)C2)c(C)c1 (stereo not given),-0.264% (inactive)
19,COc1cc(NC(=O)c2noc3c2CSc2ccccc2-3)cc(OC)c1OC,-0.598% (inactive)
20,O=C(Nc1ccc(F)cc1F)N1CCCN(CCOc2ccccc2)CC1,41.8% (active)
21,O=C(NCCc1c[nH]c2ccccc12)C1CCN(Cc2ccc(Br)cc2)CC1,-0.253% (inactive)
22,O=C(CC1C(=O)NCCN1C(=O)c1ccc([N+](=O)[O-])cc1)Nc1cccc(Cl)c1 (stereo not given),-0.121% (inactive)
23,Cc1onc(C(=O)NN)c1-c1csc(COc2ccccc2)n1,-1.45% (inactive)
24,CC(C)CCN1CCN(Cc2ccc(C(F)(F)F)cc2)CC1CCO (stereo not given),-0.55% (inactive)

row,Compound,activation
1,CC(C)OC(=O)C(C#N)c1nc2ccccc2nc1N1CCN(Cc2ccc3c(c2)OCO3)CC1 (stereo not given),48.3% (active)
2,Cc1ccc(S(=O)(=O)c2nc(-c3ccco3)oc2SCC(=O)Nc2ccc(F)cc2)cc1,-0.0829% (inactive)
3,COc1ccc(CNC(=O)CSCc2nc(-c3ccccc3F)oc2C)cc1,-0.228% (inactive)
4,N#C/C(=C/c1ccc(N2CCOCC2)o1)C(=O)N1CCOCC1,7.75% (inactive)
5,CC(=O)N1CCCc2cc(S(=O)(=O)Nc3ccc(Cl)cc3F)ccc21,0.983% (inactive)
6,CCn1cc(C(=O)N2CCN(c3cc(Cl)ccc3C)CC2)c(=O)c2cc(S(=O)(=O)N3CCCC3)ccc21,0.428% (inactive)
7,O=C(Nc1cc(-c2nc3ccccc3o2)ccc1Cl)c1cc([N+](=O)[O-])ccc1N1CCOCC1,-0.175% (inactive)
8,Cc1cc(C)cc(NC(=O)CSc2nc3nccnc3c(=O)n2CCc2c[nH]c3ccccc23)c1,0.038% (inactive)
9,Cc1c(CN2CC[C@@H](N3CCN(c4ccccn4)CC3)[C@H](O)C2)[nH]c2ccc(F)cc12,76.9% (active)
10,Cc1c(CCNC(=O)c2ccc(C(F)(F)F)cc2)sc2nc(-c3ccc(F)cc3)nn12,-2.35% (inactive)
11,CCOC(=O)c1c(C)[nH]c(C)c1S(=O)(=O)NCC(=O)NCc1cccc(C)c1,0.112% (inactive)
12,CC(C)c1csc(CN2CCC(CO)(Cc3ccccc3)CC2)n1,0.222% (inactive)
13,N#C/C=C/N1CCN(Cc2ccc3c(c2)OCO3)CC1,0.771% (inactive)
14,Cc1cc(=O)oc2cc(OCCC[n+]3ccccc3)ccc12,0.774% (inactive)
15,COc1ccccc1CNc1ccc(-c2nc(-c3ccccc3C)no2)cc1[N+](=O)[O-],2.39% (inactive)
16,Cc1cc(C)n2nc(C(=O)Oc3ccc4c(c3)OCO4)nc2n1,-0.808% (inactive)
17,Cc1ccccc1-n1c(C)cc(/C=C2\NC(=O)NC2=O)c1C,-0.336% (inactive)
18,CCOc1cc2[nH]c(=S)n(CCCN3CCCC3=O)c(=O)c2cc1OCC,-1.56% (inactive)
19,OC(COc1cccc2ccccc12)CN1CCN(c2ccccn2)CC1 (stereo not given),66.3% (active)
20,O=C(NCc1ccc(F)cc1)c1ccc(Cn2c(SCc3ccc(F)cc3)nc3cccnc32)cc1,1.06% (inactive)
21,CCC(CC)NC(=O)/C=C/c1cccc([N+](=O)[O-])c1,55.2% (active)
22,O=C(Nc1ccccc1C(=O)N1CCCCC1)c1ccco1,-0.0145% (inactive)
23,Cc1ccc(OCC(O)CN2CCN(CC(O)COc3ccc(C)cc3Cl)CC2)c(Cl)c1 (stereo not given),0.53% (inactive)
24,COc1cc(Cl)c(NC(=O)C(NS(=O)(=O)c2cccs2)C(C)C)c(OC)c1 (stereo not given),0.0329% (inactive)

row,Compound,activation
1,CCOc1cc(C2c3c(-c4ccc(Br)cc4)n[nH]c3C(=O)N2c2ccc(Cl)cc2)ccc1O (stereo not given),0.413% (inactive)
2,Cc1ccc(CN2C(=O)N/C(=C/c3cc(C)n(-c4ccccn4)c3C)C2=O)cc1,-1.58% (inactive)
3,CN1C(=O)c2cccc3c(N)ccc(c23)C1=O,109% (active)
4,Cc1ccc(OCCn2c(CNc3ccccc3C)nc3ccccc32)cc1,0.246% (inactive)
5,CC(C)(C)OC(=O)NCCCCCC(=O)N/N=C/c1coc2ccccc2c1=O,0% (inactive)
6,COc1ccc(CNC(=O)CCc2c(C)nn(-c3ccc(N4CCCC4)nn3)c2C)cc1,-0.779% (inactive)
7,O=C(COc1ccc(Cl)cc1)Nc1ccc(-c2nc3cc(Cl)ccc3o2)c(O)c1,1.1% (inactive)
8,Cc1cccc(NC(=O)CN(c2ccc(C(C)C)cc2)S(=O)(=O)c2c(C)nn(C)c2C)c1C,0.387% (inactive)
9,CCc1ccc(CN(Cc2ccco2)C(=O)COc2ccc(Cl)c(C)c2)cc1,3.85% (inactive)
10,CCOC(=O)c1cccc(NC(=O)C2CCN(c3ncnc4c3nc3n4CCCCC3)CC2)c1,-0.296% (inactive)
11,CCCCCc1c(C)nc(N2CCN(Cc3ccc4c(c3)OCO4)CC2)[nH]c1=O,0.0879% (inactive)
12,CCS(=O)(=O)N1CCC(N2CCN(c3ccccc3)CC2)CC1,68% (active)
13,CC(NC(=O)c1cc2c(=O)n3ccccc3nc2n(C(C)C)c1=N)c1ccccc1 (stereo not given),0.527% (inactive)
14,COc1cccc(NC(=O)N(Cc2cn(C)c3ccccc23)C2CCCCCC2)c1,0.628% (inactive)
15,Cc1ccccc1CNC(=O)C(=O)NCC(c1cccs1)S(=O)(=O)c1cccs1 (stereo not given),0.367% (inactive)
16,O=C(Cn1cc(SCc2ccccc2)c2ccccc21)N1CCCCC1,0.397% (inactive)
17,CCO[C@@H]1OC(C(=O)NCc2nc3ccccc3[nH]2)=C[C@H](C2CCCCC2)[C@H]1CCCO,-0.239% (inactive)
18,Cc1ccc(C)c(N2CCN(Cc3nnc(-c4ccccc4)o3)CC2)c1,0.463% (inactive)
19,O=C(COC(=O)CCc1ccc(S(=O)(=O)N2CCOCC2)cc1)Nc1cccc(Cl)c1,1.09% (inactive)
20,CCOc1ccc(/C=C(\C#N)c2nc3ccccc3c(=O)[nH]2)cc1OC,-1.7% (inactive)
21,O=C1c2cccc3c([N+](=O)[O-])ccc(c23)C(=O)N1CC1CCCO1 (stereo not given),3% (inactive)
22,Cc1c(Cl)cccc1NC(=O)CCC(=O)N/N=C/c1ccco1,0.478% (inactive)
23,CCCCCCc1cc2cc(-c3nnc(-c4ccccc4)o3)c(=O)oc2cc1O,32.4% (active)
24,O=S(=O)(c1cccs1)N1CCN(CCOc2ccccc2)CC1,21.2% (inactive)

row,Compound,activation
1,OC(COCC1COc2ccccc2O1)CN1CCN(c2ccc(F)cc2)CC1 (stereo not given),8.89% (inactive)
2,CCCCC(=O)NNC(=S)NC(=O)C(c1ccccc1)c1ccccc1,52.5% (active)
3,CN(C)c1ccc(/C=C2\NC(=S)N(Cc3ccccc3)C2=O)cc1,45.9% (active)
4,CC(CCc1ccc(O)cc1)NCc1ccc(Cl)cc1Cl (stereo not given),32.8% (active)
5,O=C(COc1coc(CN2CCN(c3ccccc3)CC2)cc1=O)N1CCc2ccccc21,-0.514% (inactive)
6,Cc1n[nH]c(C)c1S(=O)(=O)N1CCCC(C(=O)NCC2COc3ccccc3O2)C1 (stereo not given),57.1% (active)
7,CCOc1ccc(N(Cc2ccccc2)C(=O)c2nc(S(C)(=O)=O)ncc2Cl)cc1,10% (inactive)
8,COc1ccc(CCNC(=O)c2cc3cccc4c3n2CC(C)S4)c(OC)c1OC (stereo not given),-0.932% (inactive)
9,CC(Sc1oc(-c2ccco2)nc1S(=O)(=O)c1ccc(Br)cc1)c1ccccc1 (stereo not given),0.011% (inactive)
10,c1ccc2cc3[nH]c(CN4CCCCC4)nc3cc2c1,39.6% (active)
11,COc1ccc(-c2nc3scc(CCNS(=O)(=O)c4cc(F)ccc4OC)n3n2)cc1OC,-1.74% (inactive)
12,Cc1ccc(CN2CCN(/N=C/c3ccco3)CC2)c(C)c1,0.881% (inactive)
13,Cc1csc2nc(COC(=O)c3ccccc3NC(=O)c3ccccc3Cl)cc(=O)n12,0.344% (inactive)
14,Cc1ccc(C(=O)Nc2c(C(=O)NC(C)(C)C)oc3ccccc23)cc1,0.0939% (inactive)
15,O=C(CNS(=O)(=O)c1ccccc1)N1CCN(C(=O)c2ccco2)CC1,0.7% (inactive)
16,COC(=O)C1=C(c2ccccc2)c2ccccc2S(=O)(=O)N1CC(=O)Nc1ccccc1C(F)(F)F,-0.526% (inactive)
17,O=C(NCCCc1ccccc1)C1CCC(=O)N(CCc2ccc(Cl)cc2)C1 (stereo not given),-1.17% (inactive)
18,Fc1ccc2[nH]c3c(N4CCN(Cc5ccc6c(c5)OCO6)CC4)ncnc3c2c1,35.9% (active)
19,Cc1cc(C)c(/C=C2\C(=O)Nc3ccccc32)[nH]1,39.4% (active)
20,O=C(CN1CCN(c2ccccn2)CC1)Nc1ccc(Br)cc1,43.9% (active)
21,Cc1cc(OC(C)C(=O)Nc2sc3c(c2C(N)=O)CCCC3)ccc1Cl (stereo not given),-0.192% (inactive)
22,COc1cc(C(CC(=O)NCCC(C)C)N2Cc3ccccc3C2=O)cc(OC)c1OC (stereo not given),2.01% (inactive)
23,O=C(c1ccc2ccccc2n1)N1CCN(c2ccccc2Cl)CC1,1.21% (inactive)
